Laboratory results: PubChem BioAssay (Tox21)
Records with an inconclusive call do not appear. Activity calls are given as the source filed them. The call rests on the fitted dose curve; in most records, active means well fitted curve in the direction sought with a large enough effect in the repeat runs; inconclusive means weak or mixed curves; inactive means no such curve, though single readings can be large; an effect the other way counts as inactive or inconclusive.

Key:
[1] = Caspase-3/7 induction in CHO-K1 cells by small molecules, qHTS assay (AID 1346980); further: nearly all actives have a fitted effect of over 15% in size
Summary of the method: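 Wild-type cells were seeded at 1,500 per well and settled 5 hr at 37 C, 5% CO2, then exposed to DMSO-dissolved compounds for 17 hr. Caspase-Glo 3/7 reagent was added, and luminescence was read after 30min at room temperature.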

[2] = Caspase-3/7 induction in HepG2 cells by small molecules, qHTS cell viability counter screen (AID 1346981); further: nearly all actives have a fitted effect of over 30% in size; further: potency means the concentration at half of the fitted maximal effect
Summary of the method: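 Wild-type HepG2 cells (2,000/well) were allowed to settle for 5 hr at 37 C, 5% CO2, then dosed with compounds in DMSO by pin transfer. After 16 hr at 37 C, CellTiter-Fluor was added and fluorescence read 1 hr later.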

[3] = molecular target: Nuclear receptor subfamily 1 group I member 2 (Homo sapiens) (UniProt O75469); assay: Human pregnane X receptor (PXR) small molecule agonists, qHTS assay (AID 1346982); further: nearly all actives have a fitted effect of over 35% in size; further: potency means the concentration at half of the fitted maximal effect
Summary of the method: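 PXR-Luc HepG2 cells (CYP3A4 promoter-driven luciferase) were seeded in medium with 5% charcoal-stripped FBS, left 5 hr at 37 C, then exposed to compounds in DMSO for 24 hr. Luminescence was read after ONE-Glo addition.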

[4] = molecular target: Cytochrome P450 2C19 (Homo sapiens) (UniProt P33261); assay: Cytochrome P450 Family 2 Subfamily C Member 19 (CYP2C19) small molecule antagonists: luciferase reporter qHTS assay (AID 1671197); further: nearly all actives have a fitted effect of over 65% in size; further: potency means the concentration at half of the fitted maximal effect
Summary of the method: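 Light output is proportional to CYP2C19 activity: proluciferin substrate is converted to luciferin, then detected by a luciferin detection reagent that also stops the 1 h, 37C NADPH-driven reaction. Ketoconazole serves as positive control.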

[5] = molecular target: Cytochrome P450 2C9 (Homo sapiens) (UniProt P11712); assay: Cytochrome P450 Family 2 Subfamily C Member 9 (CYP2C9) small molecule antagonists: luciferase reporter qHTS assay (AID 1671198); further: nearly all actives have a fitted effect of over 50% in size; further: potency means the concentration at half of the fitted maximal effect
Summary of the method: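 CYP2C9 activity was measured with a P450-Glo proluciferin substrate. Enzyme–substrate mix was held with compound for 10 min at room temperature, then NADPH regeneration solution was added for 1 h at 37C. Luciferin product was read as luminescence.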

[6] = molecular target: Cytochrome P450 1A2 (Homo sapiens) (UniProt P05177); assay: Cytochrome P450 Family 1 Subfamily A Member 2 (CYP1A2) small molecule antagonists: luciferase reporter qHTS assay (AID 1671199); further: nearly all actives have a fitted effect of over 50% in size; further: potency means the concentration at half of the fitted maximal effect
Summary of the method: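 Human CYP1A2 activity measured with a P450-Glo proluciferin substrate; compounds in DMSO preincubated 10 min at room temperature with enzyme-substrate mix, then NADPH regeneration system added for 1 h. Luciferin detection reagent, 20 min, luminescence read.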

[7] = molecular target: Voltage-gated inwardly rectifying potassium channel KCNH2 (Homo sapiens) (UniProt Q12809); assay: Human Ether-a-go-go-Related Gene (hERG) channel small molecule antagonists: fluorescence cell-based qHTS assay (AID 1671200);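 further: hERG-expressing U2OS cells given a thallium stimulus after FluxOR II dye loading; series mostly up to about 77 µM; nearly all actives have a fitted effect of over 50% in size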
Summary of the method: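 Measured: Tl+ flux via fluorescence (480/540 nm) in hERG-expressing U2OS cells after 1 h dye loading at room temperature.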

[8] = molecular target: Cytochrome P450 3A4 (Homo sapiens) (UniProt P08684); assay: Cytochrome P450 Family 3 Subfamily A Member 4 (CYP3A4) small molecule antagonists: luciferase reporter qHTS assay (AID 1671201); further: nearly all actives have a fitted effect of over 50% in size; further: potency means the concentration at half of the fitted maximal effect
Summary of the method: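 Setup: enzyme-substrate mix, compound pin transfer, 10 min RT. Reaction: NADPH regeneration solution, 1 h RT. Readout: detection reagent stops turnover, luminescence measured after 20 min, expressed in relative luminescence units.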

[9] = molecular target: Cytochrome P450 2D6 (Homo sapiens) (UniProt P10635); assay: Cytochrome P450 Family 2 Subfamily D Member 6 (CYP2D6) small molecule antagonists: luciferase reporter qHTS assay (AID 1671196)
Summary of the method: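 CYP2D6 enzyme–substrate mix was held with compound for 10 min at room temperature, then NADPH regeneration solution was added and the reaction ran 1 h at room temperature. Luciferin product was detected by luminescence after 20 min with detection reagent.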

Measured: Potency

Nuclear receptor subfamily 1 group I member 2 (Homo sapiens), sequence (O75469 whole entry, looked up): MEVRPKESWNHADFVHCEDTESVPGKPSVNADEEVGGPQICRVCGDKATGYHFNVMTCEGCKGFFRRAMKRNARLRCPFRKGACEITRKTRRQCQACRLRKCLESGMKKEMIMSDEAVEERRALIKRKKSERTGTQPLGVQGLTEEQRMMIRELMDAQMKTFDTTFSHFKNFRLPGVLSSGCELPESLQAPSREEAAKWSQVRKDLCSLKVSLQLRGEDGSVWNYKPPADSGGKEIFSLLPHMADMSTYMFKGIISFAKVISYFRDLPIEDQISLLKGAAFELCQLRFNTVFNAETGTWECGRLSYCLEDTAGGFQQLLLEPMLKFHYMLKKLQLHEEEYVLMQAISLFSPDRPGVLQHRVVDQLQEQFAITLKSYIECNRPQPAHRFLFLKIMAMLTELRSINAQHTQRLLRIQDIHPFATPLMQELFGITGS
Voltage-gated inwardly rectifying potassium channel KCNH2 (Homo sapiens), sequence (Q12809 whole entry, looked up): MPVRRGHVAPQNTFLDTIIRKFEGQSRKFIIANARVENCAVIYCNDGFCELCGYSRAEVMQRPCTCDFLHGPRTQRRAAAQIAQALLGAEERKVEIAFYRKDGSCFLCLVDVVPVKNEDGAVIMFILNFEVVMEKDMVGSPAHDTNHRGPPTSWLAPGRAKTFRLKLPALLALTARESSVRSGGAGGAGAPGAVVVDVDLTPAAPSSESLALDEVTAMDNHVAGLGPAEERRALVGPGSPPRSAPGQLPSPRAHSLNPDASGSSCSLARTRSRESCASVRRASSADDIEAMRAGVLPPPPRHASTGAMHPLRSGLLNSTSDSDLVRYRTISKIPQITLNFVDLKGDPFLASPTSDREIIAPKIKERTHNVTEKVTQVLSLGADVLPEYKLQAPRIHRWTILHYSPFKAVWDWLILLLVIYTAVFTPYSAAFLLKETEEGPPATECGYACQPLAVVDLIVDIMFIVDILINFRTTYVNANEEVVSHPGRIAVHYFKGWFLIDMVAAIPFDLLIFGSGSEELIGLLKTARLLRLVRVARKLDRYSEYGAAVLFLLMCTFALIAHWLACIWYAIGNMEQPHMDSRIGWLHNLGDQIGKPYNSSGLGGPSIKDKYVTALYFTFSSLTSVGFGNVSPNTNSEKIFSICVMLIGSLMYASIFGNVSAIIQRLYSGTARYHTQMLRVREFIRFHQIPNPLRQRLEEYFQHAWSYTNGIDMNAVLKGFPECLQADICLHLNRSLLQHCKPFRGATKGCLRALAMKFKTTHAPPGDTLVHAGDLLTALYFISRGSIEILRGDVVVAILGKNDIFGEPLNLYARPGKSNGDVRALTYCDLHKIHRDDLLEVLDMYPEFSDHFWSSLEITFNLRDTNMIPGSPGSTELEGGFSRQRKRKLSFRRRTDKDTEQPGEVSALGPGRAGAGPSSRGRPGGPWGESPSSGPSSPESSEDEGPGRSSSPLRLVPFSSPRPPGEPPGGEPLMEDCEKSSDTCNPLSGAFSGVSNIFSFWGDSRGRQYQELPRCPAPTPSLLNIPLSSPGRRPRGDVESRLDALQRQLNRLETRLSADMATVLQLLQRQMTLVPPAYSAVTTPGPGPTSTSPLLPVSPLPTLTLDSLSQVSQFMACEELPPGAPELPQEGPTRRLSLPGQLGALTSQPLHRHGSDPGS
Cytochrome P450 3A4 (Homo sapiens), sequence (P08684 whole entry, looked up): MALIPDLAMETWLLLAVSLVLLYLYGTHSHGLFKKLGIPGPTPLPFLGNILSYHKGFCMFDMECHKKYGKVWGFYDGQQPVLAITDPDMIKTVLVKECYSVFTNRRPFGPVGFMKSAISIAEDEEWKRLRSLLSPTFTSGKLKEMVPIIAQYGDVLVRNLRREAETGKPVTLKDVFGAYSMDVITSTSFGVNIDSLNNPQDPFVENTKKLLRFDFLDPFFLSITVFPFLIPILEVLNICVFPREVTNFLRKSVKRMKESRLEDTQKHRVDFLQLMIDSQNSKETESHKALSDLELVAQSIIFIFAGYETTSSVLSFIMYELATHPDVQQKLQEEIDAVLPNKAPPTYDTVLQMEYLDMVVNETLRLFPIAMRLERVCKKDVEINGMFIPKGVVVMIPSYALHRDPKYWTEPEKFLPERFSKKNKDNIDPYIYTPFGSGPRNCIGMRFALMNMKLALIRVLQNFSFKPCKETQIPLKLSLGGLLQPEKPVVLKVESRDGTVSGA
Cytochrome P450 2C19 (Homo sapiens), sequence (P33261 whole entry, looked up): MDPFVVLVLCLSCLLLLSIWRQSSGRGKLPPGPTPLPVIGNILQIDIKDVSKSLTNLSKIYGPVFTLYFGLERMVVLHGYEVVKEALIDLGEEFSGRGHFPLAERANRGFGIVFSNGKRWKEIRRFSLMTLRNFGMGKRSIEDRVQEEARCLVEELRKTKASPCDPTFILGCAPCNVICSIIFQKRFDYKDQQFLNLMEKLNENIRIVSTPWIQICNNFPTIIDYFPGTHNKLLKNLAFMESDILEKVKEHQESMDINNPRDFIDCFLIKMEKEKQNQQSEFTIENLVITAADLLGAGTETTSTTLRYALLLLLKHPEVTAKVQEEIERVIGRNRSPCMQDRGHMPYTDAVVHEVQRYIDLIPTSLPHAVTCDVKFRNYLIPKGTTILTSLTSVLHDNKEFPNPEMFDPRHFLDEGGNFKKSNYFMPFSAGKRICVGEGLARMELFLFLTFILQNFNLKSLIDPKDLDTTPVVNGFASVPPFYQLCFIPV
Cytochrome P450 1A2 (Homo sapiens), sequence (P05177 whole entry, looked up): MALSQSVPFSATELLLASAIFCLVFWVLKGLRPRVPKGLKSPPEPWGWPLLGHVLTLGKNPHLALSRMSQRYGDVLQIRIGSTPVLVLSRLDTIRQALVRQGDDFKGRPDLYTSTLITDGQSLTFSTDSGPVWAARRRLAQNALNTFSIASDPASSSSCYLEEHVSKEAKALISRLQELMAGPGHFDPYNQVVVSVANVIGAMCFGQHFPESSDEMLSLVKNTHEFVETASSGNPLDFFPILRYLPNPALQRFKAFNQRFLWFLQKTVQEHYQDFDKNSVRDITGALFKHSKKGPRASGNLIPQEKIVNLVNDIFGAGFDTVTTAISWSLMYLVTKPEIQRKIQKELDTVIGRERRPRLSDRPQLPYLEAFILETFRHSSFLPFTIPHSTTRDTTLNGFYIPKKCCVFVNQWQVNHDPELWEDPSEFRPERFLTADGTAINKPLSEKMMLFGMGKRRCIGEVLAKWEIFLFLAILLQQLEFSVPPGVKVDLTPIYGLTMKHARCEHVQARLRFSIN
Cytochrome P450 2C9 (Homo sapiens), sequence (P11712 whole entry, looked up): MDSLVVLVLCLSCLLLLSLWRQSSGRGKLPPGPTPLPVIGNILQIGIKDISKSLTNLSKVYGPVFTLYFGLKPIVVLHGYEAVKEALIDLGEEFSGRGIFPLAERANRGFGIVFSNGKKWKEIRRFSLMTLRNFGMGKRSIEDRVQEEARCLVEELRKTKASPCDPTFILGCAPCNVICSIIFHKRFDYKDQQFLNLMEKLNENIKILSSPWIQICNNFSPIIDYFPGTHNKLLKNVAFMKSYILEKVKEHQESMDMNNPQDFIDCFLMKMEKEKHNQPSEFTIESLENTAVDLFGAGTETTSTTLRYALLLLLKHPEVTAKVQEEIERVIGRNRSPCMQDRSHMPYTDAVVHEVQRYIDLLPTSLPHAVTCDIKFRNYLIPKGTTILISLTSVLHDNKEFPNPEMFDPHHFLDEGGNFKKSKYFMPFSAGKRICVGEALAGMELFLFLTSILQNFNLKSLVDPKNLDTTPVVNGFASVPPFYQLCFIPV
Cytochrome P450 2D6 (Homo sapiens), sequence (P10635 whole entry, looked up): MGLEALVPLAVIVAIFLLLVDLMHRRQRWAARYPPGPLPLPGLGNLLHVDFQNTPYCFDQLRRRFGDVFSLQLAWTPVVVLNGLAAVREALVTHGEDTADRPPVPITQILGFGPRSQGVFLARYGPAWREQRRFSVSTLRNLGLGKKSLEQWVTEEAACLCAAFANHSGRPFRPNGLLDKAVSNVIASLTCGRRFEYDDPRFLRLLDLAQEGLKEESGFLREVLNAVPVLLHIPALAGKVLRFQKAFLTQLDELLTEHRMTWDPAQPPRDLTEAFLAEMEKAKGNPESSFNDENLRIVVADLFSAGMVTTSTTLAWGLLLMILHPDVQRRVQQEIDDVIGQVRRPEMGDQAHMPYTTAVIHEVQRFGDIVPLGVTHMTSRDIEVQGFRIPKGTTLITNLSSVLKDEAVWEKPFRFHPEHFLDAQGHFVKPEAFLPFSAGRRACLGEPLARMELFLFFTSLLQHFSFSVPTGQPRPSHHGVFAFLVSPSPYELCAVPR

Nc1ccc(Oc2cccc(Oc3ccc(N)cc3)c2)cc1
active: [4] 11.2 µM | [5] 6.33 µM | [8] 6.33 µM
not listed: [9]
inactive: all other assays above

Cc1cc(Br)ccc1NC(=O)CCl
active: [2] 61.1 µM | [3] 3.44 µM | [4] 79.6 µM | [5] 39.9 µM | [6] 11.2 µM
inactive: [1] | [7] | [8]

C/C=C/C(=O)C1=C(C)C=CCC1(C)C
not listed: [9]
inactive: all other assays above

C1=CCCC1
not listed: [9]
inactive: all other assays above

CCc1cccc(C)c1N(C(=O)CS(=O)(=O)O)C(C)COC (stereo unspecified)
not listed: [4] | [5] | [8]
inactive: all other assays above

CC(C)c1ccc2sc3ccccc3c(=O)c2c1
active: [3] 17.2 µM | [4] 7.96 µM | [5] 11.2 µM | [6] 7.1 µM
not listed: [9]
inactive: all other assays above

CC1CCC(C(C)(C)O)CC1 (stereo unspecified)
not listed: [9]
inactive: all other assays above

CC(C)(C)C1=CC(=O)C(C(C)(C)C)=CC1=O
active: [3] 18.8 µM | [4] 6.92 µM | [5] 15.5 µM | [6] 17.4 µM
not listed: [9]
inactive: all other assays above

CCC(O)CO (stereo unspecified)
not listed: [9]
inactive: all other assays above

CSc1nnc(C(C)(C)C)c(=O)[nH]1
active: [5] 35.6 µM
not listed: [9]
inactive: all other assays above

N#CCCOCCC#N
not listed: [9]
inactive: all other assays above

CC1=CC[C@@H](C(C)(C)O)CC1
not listed: [9]
inactive: all other assays above

Cc1ccc2nc(-c3ccc(N)cc3)sc2c1S(=O)(=O)O
active: [3] 2.69 µM | [4] 22.1 µM | [5] 15.7 µM
inactive: [1] | [2] | [7] | [8]

CCCCCCCCCCCC(=O)Cl
not listed: [4] | [5]
inactive: all other assays above

CCOC=C(C(=O)OCC)C(=O)OCC
not listed: [9]
inactive: all other assays above
